# Sampled rows, rich in hits. Any-hit rate of the full collection: about 19%.
# TDP1 cell noCPT – qHTS for Inhibitors of human tyrosyl-DNA phosphodiesterase 1 (TDP1): qHTS in cells in absence of CPT. DT40 Tdp1-/- hTDP1 cells, no CPT, ATP luminescence, 48 h. Potency, µM (doses to about 46.2 µM), for the others: at the top dose activity change, negative = growth inhibition, usual class: inhibitors. hit rate 15% among 420,000. AID 686978, 2013; further: potency means the concentration at half of the fitted maximal effect; nearly all actives have a fitted effect of over 55% in size
#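 Seeded 400 DT40-hTDP1 cells/well (vehicle DMSO, no 20 nM CPT); pinned compounds; ≥48 hr at 37 °C; CellTiter-Glo luminescence as viability measure.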
# TDP1 cell CPT – qHTS for Inhibitors of human tyrosyl-DNA phosphodiesterase 1 (TDP1): qHTS in cells in presence of CPT | AID 686979, 2013 | chicken DT40 Tdp1-/-;hTDP1 cells + 20 nM CPT, ATP luminescence, 48 h | Potency, µM (titrated, usually from 46.2 µM), for the others: at the top dose activity change, negative = growth inhibition, hits mostly inhibitors | hit rate 12% among 420,000; further: potency means the concentration at half of the fitted maximal effect; nearly all actives have a fitted effect of over 55% in size
#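 Chicken DT40 Tdp1-/- cells stably complemented with human TDP1 were seeded at 400 cells/well in medium containing 20 nM camptothecin, exposed to pin-transferred compounds, and grown at 37 °C for at least 48 hr. Viability was read as ATP luminescence.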
# HT1080 IDH1KD tx – qHTS for induction of synthetic lethality in tumor cells producing 2HG: qHTS for the HT-1080-IDH1KD cell line; hit rate 2% among 360,000; HT-1080 IDH1 knockdown viability, ATP luminescence, 48 h; Potency, µM (highest dose often 46.1 µM), without a hit: at the top dose activity, negative = toxicity, hits mostly cytotoxic; AID 686971, 2013;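 further: potency means the concentration at half of the fitted maximal effect; 0% = DMSO wells and -100% = cell-free medium wells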
#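 In this qHTS, HT-1080 cells depleted of IDH1 are exposed for 48 h at 37 °C to compound titrations. Toxicity is scored from CellTiter-Glo luminescence, with DMSO as full viability and medium alone as none.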
# HT1080NT lethal – qHTS for induction of synthetic lethality in tumor cells producing 2HG: qHTS for the HT-1080-NT fibrosarcoma cell line. AID 686970, 2013. hit rate 1.6% among 360,000. Potency, µM (titrated, usually from 46.1 µM), for inactives: top-dose activity, negative = less viability, actives largely listed as cytotoxic. HT-1080-NT fibrosarcoma viability, CellTiter-Glo ATP luminescence, 48 h;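 further: NT is the 2HG producing partner of a matched IDH1 knockdown line; potency means the concentration at half of the fitted maximal effect; 0% = DMSO-treated cells and -100% = media-only wells without cells; nearly all actives have a fitted effect of over 55% in size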
#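 HT-1080-NT fibrosarcoma cells (2HG-overproducing), 750 cells/well in RPMI with 5% FBS, dosed after 2 h and incubated 48 h at 37C. CellTiter-Glo luminescence normalized to DMSO and no-cell wells; concentration-response curves fitted and classed.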
# IL1B secr inh – qHTS for Inhibitors of Inflammasome Signaling: IL-1-beta AlphaLISA Primary Screen; hit rate 4.7% among 360,000; activity change, % at 57.5 µM; THP-1 LPS/ATP IL-1B secretion, AlphaLISA, 16 h; stronger effect = lower value; in the data active means activity change below about -50%; inconclusive means mostly about -30% to -49%
#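 THP-1 cells pretreated 1 hr with compounds (up to 57.5 uM final), then stimulated with LPS (250 ng/mL final) plus ATP (1.25 mM final); secreted IL-1B measured by AlphaLISA after 16 hr, decreased signal indicating inhibition.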
# An asterisk follows results filed as active; i = inactive; ? = inconclusive; . = no result shown; [ ] = dose if it differs, or a comment. Unless noted, the call rests on the fitted dose curve; in most records, active means well fitted curve in the direction sought with a large enough effect; inconclusive means small, poorly fitted or top-dose-only effect, or another doubt; inactive means no such curve, though single readings can be large; an effect the other way counts as inactive or inconclusive. Unless noted, on the % scale 0 is the no-effect control and ±100 the full control effect.
SMILES,TDP1 cell noCPT,TDP1 cell CPT,HT1080 IDH1KD tx,HT1080NT lethal,IL1B secr inh
OCCNCCCOc1cccc(Cl)c1Cl,0.21µM*,0.19µM*,.,.,.
CC(C)(C)n1ncc2c(=O)n(Cc3ccc(Cl)cc3Cl)cnc21,15µM*,16µM*,0%,-4%,?
COc1ccc(CNC(=O)CCc2c(C)nc3cc(-c4ccccc4OC)nn3c2C)cc1,?,?,0%,0%,-3
CCOC(=O)c1cnc(-n2nc(C)cc2C)nc1Nc1cccc(C(=O)O)c1,-22%,-10%,0%,0%,15
O=C(Nc1ccc2nc(N3CCOCC3)sc2c1)c1ccccc1,0%,-19%,-6%,4%,32
Cc1nc(C)c(C(=O)OC(C)C(=O)Nc2ccc(F)cc2)s1 (configuration not stated),?,?,2%,0%,32
O=C(N[C@@H]1CCC(=O)N(CC[C@H](Sc2ccccc2)c2ccccc2)CC1)OCc1ccccc1,23µM*,?,?,?,?
COc1ccc(CCNC(=O)CC(c2ccccc2)c2cc(C)ccc2O)cc1OC (configuration not stated),13µM*,26µM*,-13%,-22%,0
C[C@@H]1CN([C@@H](C)CO)S(=O)(=O)c2ccc(Br)cc2O[C@H]1CN(C)Cc1ccccn1,23µM*,15µM*,-8%,-9%,10
COc1ccc2[nH]c(S(=O)Cc3ncc(C)c(OC)c3C)nc2c1 (configuration not stated),16µM*,?,-14%,-11%,4
CCCCNCc1ccc(OCc2ccc(Cl)nc2)c(OC)c1,-2%,11%,3%,-16%,-12
Cc1cc(C)cc(-n2cccc2/C=C2/C(=N)N3C(=NC2=O)SN=C3S(C)(=O)=O)c1,-5%,0%,-17%,18µM*,28
N#Cc1ccsc1NC(=O)C1=COCCO1,8%,8%,-4%,5%,-5
Cc1cc(C)nc(N2CCC(CNC(=O)CCc3ccccc3)CC2)n1,21µM*,?,11%,0%,33
Cc1noc(C)c1-c1ccc(C(=O)Nc2ccc(C(C)C)cc2)c2occc12,10µM*,12µM*,?,?,34
Cc1ccc(S(=O)(=O)N(CC(=O)N=Nc2c(O)[nH]c3ccccc23)c2cccc(C)c2)cc1,21µM*,?,13µM*,?,-1
Cc1[nH]c(-c2ccc3c(c2)OCO3)nc1C(=O)O,18µM*,10µM*,?,?,-17
Cc1c(C)c2c(c(C)c1O)CCC(C)(CCCC(C)CCCC(C)CCCC(C)C)O2 (configuration not stated),-1%,-3%,.,.,.
O=C1CC/C=C\C[C@@H](CC(=O)N(CCO)Cc2ccccc2)C(=O)NCCO1,-11%,-8%,3%,24%,-5
C=C(c1ccccc1C)[n+]1ccccc1,?,-24%,6%,-2%,39
COc1ccc(Nc2cc(C(=O)NCc3ccco3)c3ccccc3n2)c(OC)c1,23µM*,?,-3%,-1%,9
CC(C)(C)C1CCc2onc(C(=O)Nc3sc4c(c3C#N)CCCC4)c2C1 (configuration not stated),-17%,-28%,.,.,.
CC1(C(=O)NS(=O)(=O)c2ccc(F)cc2F)CCN1C(=O)Cc1ccc(-c2ccccc2)cc1 (configuration not stated),-13%,-5%,4%,6%,1
O=C(Nc1nc2c(c(=O)[nH]1)CCCC2)C1CC1,?,?,-29%,-12%,8
CCCCC1CCC(CCCC(C)CCC(=O)O)CC1 (configuration not stated),-3%,0%,.,.,.
SMILES,TDP1 cell noCPT,TDP1 cell CPT,HT1080 IDH1KD tx,HT1080NT lethal,IL1B secr inh
O=C(N/N=C/c1ccccc1OC(=O)c1ccc2c(c1)OCO2)c1cccc(F)c1,1.3µM*,1.2µM*,?,?,122
CCN(c1ccccc1)S(=O)(=O)c1cc(C(=O)OC(C)C(=O)Nc2ccc3c(c2)OCCO3)ccc1C (configuration not stated),16µM*,?,-25%,-13%,16
CCC(=O)N=c1sc2cc(F)cc(F)c2n1C,-7%,3%,-1%,16%,33
CCN(CC)CCNC(=O)c1[nH]c2ccc(OCc3ccccc3)cc2c1C,?,?,?,?,-95*
COCCCn1cc(C(=O)c2cc(Br)ccc2O)cc(C#N)c1=O,?,?,-8%,-21%,38
COc1ccccc1NC(=O)c1ccc2c(c1)N(CC(=O)NC(C)C)C(=O)C(C)(C)O2,-29%,2%,19%,16%,12
CCOc1cc2c(cc1O)C(=NO)CC1C2CCC2(C)C(O)CCC12 (configuration not stated),0.052µM*,0.18µM*,?,0.29µM*,-1
O=C(c1cccs1)c1no[n+]([O-])c1C(=O)c1cccs1,2.3µM*,1.8µM*,?,18µM*,-97*
COc1ccccc1CNC(=O)c1cc(-c2cc(F)ccc2OC(C)C)n[nH]1,21µM*,16µM*,2%,8%,-8
O=C(CCC(=O)N1CC2CCCN2c2ccccc21)NCc1cccc(Cl)c1 (configuration not stated),7.3µM*,15µM*,.,.,.
Cc1ccc(Cl)cc1NC(=O)CC(O)(C(F)(F)F)C(F)(F)F,?,18µM*,?,20µM*,-83*
N#Cc1ccc(CSc2nnc(-c3ccccn3)n2-c2ccccc2)cc1,?,?,-3%,-1%,-18
COc1c(C)cc(Br)cc1C(=O)Nc1cccc(NC(=O)c2ccco2)c1,?,?,9%,-1%,-27

# Screens (PubChem)
